Results published in ChEMBL document CHEMBL3988442, “University of Dundee, Small-Polar-MMV Screening Library” (2021).
For some of these results: Entries with a potency or affinity are not part of this list.

Tests used:
Set-up in all cases: scale not given: direction of the effect not stated beside the values
[1] = biological target: Protein translocase subunit SecA (Escherichia coli (strain K12)) (UniProt P10408); test: Assay to Identify E. coli SecA ATPase Inhibitors; assay type: functional; details: 30 µM
[2] = biological target: T1, Ubiquitin-activating enzyme e1, putative (Leishmania donovani (strain BPK282A1)) (UniProt E9BSI1); test: Leishmania donovani Ubiquitin Activating Enzyme (LdE1); assay type: functional; details: 30 µM
T1 sequence (whole entry): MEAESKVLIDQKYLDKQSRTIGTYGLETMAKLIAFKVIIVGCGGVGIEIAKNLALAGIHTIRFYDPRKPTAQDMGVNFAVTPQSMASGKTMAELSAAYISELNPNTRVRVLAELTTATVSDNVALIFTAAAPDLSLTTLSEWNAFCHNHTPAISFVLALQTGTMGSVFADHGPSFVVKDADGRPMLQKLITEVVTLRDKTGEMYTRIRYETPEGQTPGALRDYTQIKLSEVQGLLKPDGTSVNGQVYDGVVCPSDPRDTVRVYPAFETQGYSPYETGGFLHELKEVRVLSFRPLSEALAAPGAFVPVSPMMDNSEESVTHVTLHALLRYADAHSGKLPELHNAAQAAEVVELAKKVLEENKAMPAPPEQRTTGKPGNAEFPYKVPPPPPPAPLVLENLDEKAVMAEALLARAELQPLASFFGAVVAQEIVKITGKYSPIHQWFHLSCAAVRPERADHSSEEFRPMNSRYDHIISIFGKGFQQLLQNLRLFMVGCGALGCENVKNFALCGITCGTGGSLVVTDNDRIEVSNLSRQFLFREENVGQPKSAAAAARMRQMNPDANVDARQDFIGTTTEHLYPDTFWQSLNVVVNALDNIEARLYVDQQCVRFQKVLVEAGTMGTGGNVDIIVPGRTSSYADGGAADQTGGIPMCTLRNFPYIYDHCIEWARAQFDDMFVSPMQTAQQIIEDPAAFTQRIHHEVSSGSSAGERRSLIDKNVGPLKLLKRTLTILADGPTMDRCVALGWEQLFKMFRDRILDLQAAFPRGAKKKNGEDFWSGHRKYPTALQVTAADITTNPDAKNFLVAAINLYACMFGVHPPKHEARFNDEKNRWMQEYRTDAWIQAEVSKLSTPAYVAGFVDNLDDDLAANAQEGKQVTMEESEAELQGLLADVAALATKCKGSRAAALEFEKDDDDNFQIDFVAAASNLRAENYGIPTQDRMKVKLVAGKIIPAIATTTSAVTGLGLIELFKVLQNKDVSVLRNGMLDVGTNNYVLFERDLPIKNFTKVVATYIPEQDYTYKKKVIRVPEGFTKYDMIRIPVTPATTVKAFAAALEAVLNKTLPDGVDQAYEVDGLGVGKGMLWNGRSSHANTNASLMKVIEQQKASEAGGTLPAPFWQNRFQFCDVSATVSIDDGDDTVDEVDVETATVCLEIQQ

[3] = biological target: AMP-activated protein kinase, AMPK (Homo sapiens) (UniProt P54646+O43741+P54619+Q9UGJ0+Q9Y478+Q13131+Q9UGI9); test: AMP-dependent Kinase enzyme assay. An in vitro enzyme assay that detects ADP turnover that is directly proportional to AMPK activity. This uses naive AMPK that is activated during the assay with MK-8722; assay type: functional; details: 30 µM
[4] = biological target: Sialic acid-binding Ig-like lectin 9 (Homo sapiens) (UniProt Q9Y336); test: Hs-Siglec9 ALPHAscreen SOP 20170721; details: 10 µM
Trypanosoma cruzi = test: Trypanosoma cruzi phosphomannomutase and mannose-1-phosphate guanylyltransferase assay; assay type: functional; details: 10 µM
[5] = biological target: T2, Arginase-2, mitochondrial (Homo sapiens) (UniProt P78540); test: in vitro enzyme assay to detect the production of urea directly proportional to the activity of Arginase II; assay type: functional; details: 33.3 µM; further: in the data most compounds retested in dose-response had high values
T2 sequence (whole entry): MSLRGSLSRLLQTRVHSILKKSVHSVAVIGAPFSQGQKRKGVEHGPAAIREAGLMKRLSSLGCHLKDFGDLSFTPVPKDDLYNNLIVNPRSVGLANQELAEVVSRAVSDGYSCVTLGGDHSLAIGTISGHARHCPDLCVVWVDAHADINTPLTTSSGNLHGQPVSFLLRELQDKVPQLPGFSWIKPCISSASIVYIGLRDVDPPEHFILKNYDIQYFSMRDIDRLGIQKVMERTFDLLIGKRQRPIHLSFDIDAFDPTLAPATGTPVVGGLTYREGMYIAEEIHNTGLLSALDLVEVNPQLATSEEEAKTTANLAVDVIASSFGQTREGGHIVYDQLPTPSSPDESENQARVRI

[6] = biological target: T3, Proteasome subunit beta (Trypanosoma cruzi) (UniProt O96673); test: Trypanosoma cruzi proteasome chymotrypsin-like activity (TcProtChymo) assay.; further: in the data most compounds retested in dose-response had high values; assay type: functional; details: 9.37 µM
T3 sequence (whole entry): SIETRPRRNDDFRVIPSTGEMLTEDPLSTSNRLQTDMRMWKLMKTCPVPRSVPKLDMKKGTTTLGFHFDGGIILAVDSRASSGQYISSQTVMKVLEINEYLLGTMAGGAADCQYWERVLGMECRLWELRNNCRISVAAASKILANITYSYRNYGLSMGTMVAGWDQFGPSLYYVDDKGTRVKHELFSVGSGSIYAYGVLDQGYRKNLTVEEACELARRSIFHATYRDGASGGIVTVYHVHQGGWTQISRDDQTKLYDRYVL

Homo sapiens = species on record: Homo sapiens; test: To identify inhibition of the IFN signalling (Jak-Stat) pathway via expression of an eGFP reporter gene under the control of an IFN-stimulated response element (ISRE) containing MxA promoter.; assay type: functional; details: 30 µM
[7] = biological target: T4, Tyrosyl-tRNA synthetase, putative (Trypanosoma cruzi (strain CL Brener)) (UniProt Q4DSP6); test: Trypanosoma cruzi tyrosyl tRNA synthetase (TcYRS) _High Tyrosine SOP; assay type: functional; details: 30 µM; further: in the data most compounds retested in dose-response had high values
T4 sequence (whole entry): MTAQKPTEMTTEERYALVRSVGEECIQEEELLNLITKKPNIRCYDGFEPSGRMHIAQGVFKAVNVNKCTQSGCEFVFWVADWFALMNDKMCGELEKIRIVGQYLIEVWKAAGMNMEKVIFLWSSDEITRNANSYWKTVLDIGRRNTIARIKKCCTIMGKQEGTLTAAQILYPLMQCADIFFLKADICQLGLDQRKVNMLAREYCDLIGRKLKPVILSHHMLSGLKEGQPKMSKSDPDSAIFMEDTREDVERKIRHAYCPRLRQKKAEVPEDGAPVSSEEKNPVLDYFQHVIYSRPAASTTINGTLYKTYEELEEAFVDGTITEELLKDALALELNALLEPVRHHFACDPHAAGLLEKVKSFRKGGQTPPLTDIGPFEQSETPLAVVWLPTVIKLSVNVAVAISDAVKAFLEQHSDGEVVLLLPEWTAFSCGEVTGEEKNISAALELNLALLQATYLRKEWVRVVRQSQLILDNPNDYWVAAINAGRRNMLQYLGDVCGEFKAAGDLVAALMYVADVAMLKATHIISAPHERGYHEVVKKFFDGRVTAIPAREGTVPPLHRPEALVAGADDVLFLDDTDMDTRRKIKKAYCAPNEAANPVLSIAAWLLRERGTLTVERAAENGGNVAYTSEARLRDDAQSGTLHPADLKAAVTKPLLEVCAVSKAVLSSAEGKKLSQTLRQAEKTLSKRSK

[8] = biological target: T4, Tyrosyl-tRNA synthetase, putative (Trypanosoma cruzi (strain CL Brener)); test: Trypanosoma cruzi tyrosyl tRNA synthetase (TcYRS) SOP; assay type: functional; details: 30 µM
[9] = biological target: Chromo domain-containing protein 1 (Saccharomyces cerevisiae (strain ATCC 204508 / S288c) (Baker's yeast)) (UniProt P32657); test: ScCHD-1 Enzyme Inhibition Assay; assay type: functional; details: 30 µM; further: in the data most compounds retested in dose-response had high values
Sequence of Chromo domain-containing protein 1 (Saccharomyces cerevisiae (strain ATCC 204508 / S288c) (Baker's yeast)) (P32657 whole entry, the tested form may be a part): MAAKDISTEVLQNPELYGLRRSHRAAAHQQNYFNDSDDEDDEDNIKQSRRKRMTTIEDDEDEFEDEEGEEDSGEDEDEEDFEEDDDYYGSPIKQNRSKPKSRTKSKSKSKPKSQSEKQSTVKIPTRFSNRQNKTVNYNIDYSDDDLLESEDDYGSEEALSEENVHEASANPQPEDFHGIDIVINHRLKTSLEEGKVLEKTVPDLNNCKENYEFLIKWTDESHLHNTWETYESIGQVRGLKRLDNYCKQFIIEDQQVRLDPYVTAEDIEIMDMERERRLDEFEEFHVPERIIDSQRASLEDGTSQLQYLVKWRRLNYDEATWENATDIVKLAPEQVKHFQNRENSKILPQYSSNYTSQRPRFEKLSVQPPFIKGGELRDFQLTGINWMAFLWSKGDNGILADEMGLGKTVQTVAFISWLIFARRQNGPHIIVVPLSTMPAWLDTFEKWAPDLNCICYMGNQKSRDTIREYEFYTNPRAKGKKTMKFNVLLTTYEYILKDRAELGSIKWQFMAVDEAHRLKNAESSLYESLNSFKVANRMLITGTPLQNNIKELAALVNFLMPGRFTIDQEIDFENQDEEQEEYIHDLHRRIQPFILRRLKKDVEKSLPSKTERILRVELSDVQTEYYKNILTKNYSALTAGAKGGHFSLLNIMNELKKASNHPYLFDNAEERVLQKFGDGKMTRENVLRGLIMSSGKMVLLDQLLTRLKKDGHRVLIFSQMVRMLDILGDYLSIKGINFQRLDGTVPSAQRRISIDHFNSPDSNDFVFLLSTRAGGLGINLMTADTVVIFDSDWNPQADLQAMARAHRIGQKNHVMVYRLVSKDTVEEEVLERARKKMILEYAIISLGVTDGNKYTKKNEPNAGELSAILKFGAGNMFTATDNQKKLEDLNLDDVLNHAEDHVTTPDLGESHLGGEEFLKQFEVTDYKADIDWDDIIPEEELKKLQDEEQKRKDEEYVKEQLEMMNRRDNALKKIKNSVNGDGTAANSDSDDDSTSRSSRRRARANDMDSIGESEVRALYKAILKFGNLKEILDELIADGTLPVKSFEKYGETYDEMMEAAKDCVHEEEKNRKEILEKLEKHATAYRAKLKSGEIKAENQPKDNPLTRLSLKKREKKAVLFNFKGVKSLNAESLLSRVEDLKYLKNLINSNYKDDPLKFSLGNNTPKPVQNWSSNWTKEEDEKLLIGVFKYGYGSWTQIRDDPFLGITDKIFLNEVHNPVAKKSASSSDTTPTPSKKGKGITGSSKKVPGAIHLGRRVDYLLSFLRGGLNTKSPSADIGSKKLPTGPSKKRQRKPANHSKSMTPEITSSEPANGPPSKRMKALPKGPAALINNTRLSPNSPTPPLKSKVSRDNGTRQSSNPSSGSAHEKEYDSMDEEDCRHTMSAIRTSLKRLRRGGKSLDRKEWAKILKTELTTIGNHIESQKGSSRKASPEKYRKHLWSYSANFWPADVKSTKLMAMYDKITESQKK

Sequence of Sialic acid-binding Ig-like lectin 9 (Homo sapiens) (Q9Y336 whole entry): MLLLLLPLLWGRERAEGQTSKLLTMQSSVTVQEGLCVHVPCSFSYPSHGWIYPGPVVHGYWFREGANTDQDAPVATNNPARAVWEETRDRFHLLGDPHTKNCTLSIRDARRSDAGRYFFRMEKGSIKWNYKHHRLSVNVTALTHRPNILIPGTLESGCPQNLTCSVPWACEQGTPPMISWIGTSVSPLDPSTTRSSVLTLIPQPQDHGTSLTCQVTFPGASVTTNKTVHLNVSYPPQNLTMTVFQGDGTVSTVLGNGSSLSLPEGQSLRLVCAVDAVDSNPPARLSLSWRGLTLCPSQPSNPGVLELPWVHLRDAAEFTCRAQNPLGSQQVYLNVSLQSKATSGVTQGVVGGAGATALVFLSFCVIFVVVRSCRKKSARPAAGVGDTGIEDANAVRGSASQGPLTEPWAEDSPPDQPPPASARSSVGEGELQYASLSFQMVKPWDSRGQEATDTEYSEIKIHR
Sequence of Protein translocase subunit SecA (Escherichia coli (strain K12)) (P10408 whole entry): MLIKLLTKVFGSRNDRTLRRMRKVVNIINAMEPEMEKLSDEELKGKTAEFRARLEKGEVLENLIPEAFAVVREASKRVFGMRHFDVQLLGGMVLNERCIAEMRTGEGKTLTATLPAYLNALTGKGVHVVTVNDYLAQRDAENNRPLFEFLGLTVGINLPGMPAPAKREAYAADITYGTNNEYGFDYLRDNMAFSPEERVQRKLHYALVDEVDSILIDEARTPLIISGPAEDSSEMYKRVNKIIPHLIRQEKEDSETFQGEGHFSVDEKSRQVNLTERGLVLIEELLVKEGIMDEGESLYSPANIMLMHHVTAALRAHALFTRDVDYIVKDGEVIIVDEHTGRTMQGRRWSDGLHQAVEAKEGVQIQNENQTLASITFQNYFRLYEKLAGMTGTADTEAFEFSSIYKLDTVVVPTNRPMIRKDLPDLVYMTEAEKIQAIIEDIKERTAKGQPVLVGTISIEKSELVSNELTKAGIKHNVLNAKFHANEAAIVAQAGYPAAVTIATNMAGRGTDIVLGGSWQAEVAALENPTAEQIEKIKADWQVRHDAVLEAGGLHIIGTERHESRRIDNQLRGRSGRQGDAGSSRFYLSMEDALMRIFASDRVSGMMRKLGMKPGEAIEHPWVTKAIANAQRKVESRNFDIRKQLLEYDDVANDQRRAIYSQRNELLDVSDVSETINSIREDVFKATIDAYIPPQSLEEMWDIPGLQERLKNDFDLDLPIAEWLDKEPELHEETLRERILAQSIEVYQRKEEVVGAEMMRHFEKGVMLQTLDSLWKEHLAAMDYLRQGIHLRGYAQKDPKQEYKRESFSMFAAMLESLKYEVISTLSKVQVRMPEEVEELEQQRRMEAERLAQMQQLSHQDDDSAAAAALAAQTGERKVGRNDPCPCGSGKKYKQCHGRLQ

Compound	Percent Effect [1]	Percent Effect [2]	Percent Effect [3]	Percent Effect [4]	Percent Effect (Trypanosoma cruzi)	Percent Effect [5]	Percent Effect [6]	Percent Effect (Homo sapiens)	Percent Effect [7]	Percent Effect [8]	Percent Effect [9]
Cc1ccc(-c2cc(CNC(=O)N3CCOC(C)C3)on2)cc1 (stereo unspecified)	0.724%	8.11%	7.2%	-10.1%	-4.92%	3.88%	7.54%	20.6%	6.93%	13.4%	-5.48%
CNC(=O)CCc1cc(C)nc(C2CCCN2)c1 (stereo unspecified)	-6.62%	14.9%	6.02%	1.63%	2.17%	-3.02%	6.08%	-9.75%	2.15%	11.7%	-23.7%
CS(=O)(=O)NCC1CCCN(C(=O)Nc2cccnc2N2CCCC2)C1 (stereo unspecified)	-5.11%	13.2%	-26.3%	-7.09%	-6.33%	2.37%	16.4%	-14.6%	2.13%	5.2%	-7%
COCC(O)CN(C)C(=O)NC1CCN(Cc2ccccn2)CC1 (stereo unspecified)	-2.64%	28.6%	-7.26%	1.62%	4.31%	-2.85%	15.4%	7.67%	5.83%	24.4%	-8.51%
Cc1ccc(CC(=O)NC(C)C(=O)N2CCS(=O)(=O)CC2)cc1 (stereo unspecified)	-6.49%	0%	-3.26%	4.88%	-2.9%	-1.91%	10.2%	1.44%	3.7%	2.44%	-3.12%
Cc1cc(C)c(CNC(=O)NCC2CCCN2C)c(=O)[nH]1 (stereo unspecified)	-7.62%	2.63%	-1.76%	2.1%	-4.89%	-2.68%	4.84%	25.4%	-4.41%	-2.44%	-2.8%
O=C(Nc1ccc(CCN2CCC(O)CC2)cc1)C1CCOCC1	-1.94%	2.7%	-6.78%	11.5%	4.18%	-1.66%	1.98%	3.22%	5.94%	11%	-3.93%
Cn1ncc2c(=O)[nH]c(CN3CCC(Cc4ccccc4)CC3)nc21	-4.67%	10.5%	-7.07%	0.445%	8.87%	3.6%	7.7%	-0.345%	9.36%	25.9%	-10.4%
COc1cc(CNC2CCc3nc(C)nn3C2)cc2c1OCCO2 (stereo unspecified)	-2.1%	7.89%	-9.24%	6.01%	5.51%	5.04%	2.62%	-11.3%	2.46%	11.1%	-1.5%
CN1CCN(Cc2cnc3n2CCN(Cc2cccs2)C3)CC1	-1.16%	21.6%	-2.7%	-1.5%	3.62%	2.87%	19.7%	-1.05%	4.32%	20.5%	-0.68%
CCN(CCNC(=O)c1ccccc1OCCOC)C1CC1	-1.14%	21.5%	-0.982%	-8.11%	0.513%	-4.52%	17%	14.4%	3.12%	17.7%	-34.3%
